Among all 2,400 compounds or so, about 180 (7.5%) were called active. The entries come from a sample that favours actives as a whole. Unmarked numbers belong to inactive results.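 Rule for the calls: active = readout below zero, meaning a drop past 3 SD under the dofetilide-free negative control mean; inactive = the rest.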
target: Potassium voltage-gated channel subfamily KQT member 2 (Rattus norvegicus) (UniProt O88943); assay: rat KCNQ2 channel inhibition by compounds alone, confirmation, counter-screen for hERG block protector project, cell-based, CHO, FluxOR thallium flux (AID 1946); settings: CHO-KCNQ2 cells, FluxOR thallium flux fluorescence; at 10 µM; hits give low values; zero marks the 3-SD hit cutoff
Sequence (O88943 whole entry, looked up): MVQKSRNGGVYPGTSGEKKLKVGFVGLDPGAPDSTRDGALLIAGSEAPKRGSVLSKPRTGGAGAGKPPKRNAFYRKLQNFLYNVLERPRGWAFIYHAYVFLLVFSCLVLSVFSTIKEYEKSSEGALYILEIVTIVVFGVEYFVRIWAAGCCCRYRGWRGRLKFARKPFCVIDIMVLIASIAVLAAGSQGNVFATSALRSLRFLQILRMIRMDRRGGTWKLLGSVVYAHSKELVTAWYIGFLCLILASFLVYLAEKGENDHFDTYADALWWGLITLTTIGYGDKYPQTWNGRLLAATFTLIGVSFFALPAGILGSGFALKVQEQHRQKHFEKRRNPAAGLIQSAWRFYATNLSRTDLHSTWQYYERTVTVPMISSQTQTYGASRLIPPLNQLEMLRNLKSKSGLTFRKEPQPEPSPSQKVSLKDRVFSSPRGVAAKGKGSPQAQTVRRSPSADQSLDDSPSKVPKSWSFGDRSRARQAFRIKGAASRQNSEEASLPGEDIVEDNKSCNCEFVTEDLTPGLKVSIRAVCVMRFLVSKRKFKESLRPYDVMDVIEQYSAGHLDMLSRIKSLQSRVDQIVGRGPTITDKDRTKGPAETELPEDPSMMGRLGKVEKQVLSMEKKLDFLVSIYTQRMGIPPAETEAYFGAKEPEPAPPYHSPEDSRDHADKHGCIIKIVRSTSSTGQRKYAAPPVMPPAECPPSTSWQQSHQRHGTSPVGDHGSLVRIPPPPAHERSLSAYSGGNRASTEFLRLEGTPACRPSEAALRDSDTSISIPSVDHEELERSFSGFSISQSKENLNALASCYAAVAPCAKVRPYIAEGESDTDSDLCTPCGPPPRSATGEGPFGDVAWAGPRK

SMILES | activity change vs negative control
Cc1ccc(NC(=S)NC(=O)c2ccc(-c3ccccc3)cc2)cc1 | 10.9%
Cc1cc(C)n(-c2nc(NCCCN(C)C)c3c4c(sc3n2)CCCC4)n1 | -1.4% (active)
O=C(CN1C(=O)S/C(=C\c2cccs2)C1=O)Nc1ccc(C(=O)O)c(O)c1 | 44.5%
CCOC(=O)Cc1nc2ccccc2o1 | 11.7%
CC1CCCN(C(=O)COC(=O)c2cc(-c3cccs3)nn2-c2ccccc2)C1 (stereo not drawn) | -2.5% (active)
Cc1c(/C=C2\SC(=O)N(CC(=O)Nc3ccc4c(c3)OCO4)C2=O)c2ccccc2n1C | 8%
Cc1ccc(NC(=O)c2ccc(CNS(=O)(=O)c3cccc(C(F)(F)F)c3)cc2)cc1 | 8.1%
Cc1ccccc1C(=O)c1cn[nH]c1-c1ccccc1O | -4.7% (active)
O=C(O)c1cc(NN=C2c3ccccc3-c3ccccc32)ccc1Cl | 63.8%
Cc1nnc(SCC(=O)Nc2nccs2)n1N | 10.1%
Cc1ccc(C(=O)NNc2cc(N3CCCC3)nc(N3CCCC3)n2)cc1 | 39.7%
CC1CCCCC1NC(=S)NC(=O)c1cccs1 (stereo not drawn) | 49.2%
COc1ccc(-n2nc(C(=O)NCC(=O)NCc3ccc(F)cc3)c3ccccc3c2=O)cc1OC | 12.7%
C=CCn1c(=S)[nH]c2ccc(Br)cc2c1=O | 40.2%
CSc1ccccc1-n1nnnc1SCC(=O)Nc1cc(C)ccc1C | 2.3%
Cc1ccc(C(=O)Nc2nc(=O)n(C)s2)cc1 | 15.9%
Cc1ccccc1OC(=O)n1c(=S)oc2cc(Cl)ccc21 | 33.4%
COC(=O)CSc1nnc(COc2ccc3ccccc3c2)o1 | 11.8%
CN(Cc1ccsc1)C(=O)CCc1nnc(Cc2c[nH]c3ccccc23)o1 | 10.6%
Cc1ccc(-n2nc3ccc(N)cc3n2)c(C)c1 | -14.5% (active)
O=C(N=Nc1c(O)[nH]c2ccc([N+](=O)[O-])cc12)c1cc(-c2ccccc2Cl)nc2ccccc12 | 3.8%

SMILES | activity change vs negative control
O=C(Nc1cccnc1)c1ccc(COc2cc(Cl)ccc2Cl)o1 | -5.5% (active)
COc1cc(OC)cc(C(=O)OCC(=O)N(C)c2ccccc2)c1 | -0.3% (active)
CCCN1C(=O)/C(=C/c2ccc3c(c2)OCO3)NC1=S | 19.4%
Cc1ccc(NC(=S)NC(=O)c2sc3ccccc3c2Cl)c(C(=O)O)c1 | 36.9%
COc1ccc(NC(=O)CN2C(=O)S/C(=C/c3cccn3-c3ccc(C(=O)O)cc3)C2=O)cc1 | 1%
OC(CCN1CCOCC1)c1ccccc1 (stereo not drawn) | -2.1% (active)
CC(C)Oc1cccc(C(=O)N2CCCC2)c1 | 9.7%
COc1ccc(C(=O)NNC(=O)C(=O)Nc2ccc(C)cc2)cc1 | 36.9%
CCOc1ccc(-c2c(=O)n(O)c3ccccc3[n+]2[O-])cc1 | 83.3%
O=C(NC(=S)Nc1nc2ccc(F)cc2s1)c1ccco1 | 82.7%
O=C(NC(=S)Nc1ccccc1N1CCCC1)c1ccccc1Br | -8.3% (active)
O=C(NC(=S)N(CCCCO)C1CCCCC1)c1sc2ccccc2c1Cl | 53.8%
S=c1[nH]c2cc(Cl)ccc2s1 | 121%
CCOC(=O)C1CCN(C(=O)COC(=O)c2nn(C)c(=O)c3ccccc23)CC1 | 8.5%
O=C(/C=C/Nc1ccc(F)cc1)c1ccco1 | 12.2%
COc1cc(/C=C2/OC(=O)c3cc([N+](=O)[O-])ccc32)cc(OC)c1OC | -0.9% (active)
O=c1c(-c2ccccc2)nc(-c2ccccc2)cn1O | 88.1%
COc1ccc(OCC(=O)NNC(=O)C(=O)Nc2cc(OC)ccc2OC)cc1 | 38.9%
O=C(Nn1cnnc1)c1ccncc1 | 12.7%
O=C(COC(=O)C1CCC(=O)N1)Nc1ccc(Oc2ccccc2)cc1 (stereo not drawn) | 10.5%
Cc1ccc(/C=N/NC(=O)c2cc(-c3ccncc3)nc3ccccc23)o1 | 2.6%

SMILES | activity change vs negative control
Cc1ccccc1OCC(=O)NNC(=O)c1ccc2c(=O)n3c(nc2c1)CCC3 | -0.9% (active)
S=c1[nH]cnc2scc(-c3ccc(Cl)cc3)c12 | 49.5%
S=c1[nH]nc(-c2ccco2)n1/N=C/C(Cl)=C/c1ccccc1 | 10.3%
CNC(=O)CSc1nnc(-c2ccco2)n1-c1ccc(C)cc1 | -1.9% (active)
O=C(NC(=S)Nc1ccccc1N1CCCC1)c1cccs1 | 14.1%
CC1CCN(C(=S)NC(=O)c2ccc(C(C)(C)C)cc2)CC1 | 38.5%
O=C(NC(=S)Nc1ccccc1N1CCCC1)c1ccco1 | 39%
COC(=O)c1sc(NC(=S)NC(=O)c2ccccc2C)nc1C | 41%
Cc1snnc1C(=O)NC(=S)Nc1ccccc1 | 53.9%
O=C(NC(=S)Nc1cccc(Cl)c1N1CCCCC1)c1cccs1 | 1.9%
NC(=O)c1cccnc1Nc1cccc([N+](=O)[O-])c1 | 0.5%
Cc1ccc(C(C)NC(=O)C2CCCC2)cc1C (stereo not drawn) | 66.7%
c1ccc(CCCNc2ncnc3nc[nH]c23)cc1 | 61.8%
CC(=O)C1=C(O)C(=O)N(c2cccnc2)C1c1ccc(Cl)cc1 (stereo not drawn) | -2.8% (active)
COc1ccc(CCNC(=O)C(=O)Nc2ccc3c(c2)OCO3)cc1OC | 8.8%
c1ccc(-c2ccnc3nc(N4CCN(c5ccccc5)CC4)nn23)cc1 | -4.9% (active)
S=c1[nH]nc(-c2cccs2)n1/N=C/c1c(Cl)cccc1Cl | 42.5%
COc1ccc(S(=O)(=O)Nc2cccc(-n3cnnn3)c2)cc1 | 11.8%
O=C(O)CSc1nc2ccccc2nc1Cc1ccccc1F | 29.1%
Cc1ccccc1NC(=O)C(=O)NNC(=O)COc1ccc2ccccc2c1 | 48.1%
C#CCN1C(=O)S/C(=C\c2ccc(-c3ccc(C(=O)O)cc3C)o2)C1=O | 7.6%
